The source made the active and inactive calls.
How the values were obtained:
[1] = tested on: PRMT1 (protein arginine N-methyltransferase 1); assay: small molecules binding arginine methyltransferase PRMT1 – biochemical, small-molecule microarray, 635 nm fluorescence, primary screen (AID 1088); settings: higher = more signal;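 also: binding of Prmt1 protein to compounds spotted on small-molecule microarray slides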
[2] = growth effects on S. cerevisiae YJM789 – YJM789 clinical isolate, OD600, 24 h, basal, primary screen (AID 1089); settings: higher = more signal, called active from +8 up or from −8 down;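 also: growth of clinical yeast isolate S. cerevisiae YJM 789 seeded 1000 cells per well; test concentration not given here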
[3] = S. pombe growth modifiers, basal conditions – strain 972, OD600, 24 h, no modulator, primary screen (AID 1090);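 also: basal condition with compound alone and no growth modifier present; test concentration not given here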; settings: S. pombe 972 growth, higher = more signal, called active from +8 up or from −8 down
[4] = budding yeast growth modifiers under rapamycin – strain BY4716, OD600, 96 h, primary screen (AID 1091); also: test concentration not given here; settings: S. cerevisiae BY4716 + rapamycin, higher = more signal, called active from +8 up or from −8 down
[5] = biological target: Torsin-1A-interacting protein 2 (Homo sapiens) (UniProt Q8NFQ8); assay: small molecules binding lysate-expressed LULL1 – cell lysate, human LULL1 lysate, 635/667 nm fluorescence, primary screen (AID 1092); settings: small-molecule microarray, hLULL1 lysate binding, 635 nm fluorescence; higher = more signal;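 also: probe is lysate of COS7 cells overexpressing human LULL1; score merges per-feature 667 nm fluorescence with signal-to-noise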
Sequence of Torsin-1A-interacting protein 2 (Homo sapiens) (Q8NFQ8 whole entry, looked up): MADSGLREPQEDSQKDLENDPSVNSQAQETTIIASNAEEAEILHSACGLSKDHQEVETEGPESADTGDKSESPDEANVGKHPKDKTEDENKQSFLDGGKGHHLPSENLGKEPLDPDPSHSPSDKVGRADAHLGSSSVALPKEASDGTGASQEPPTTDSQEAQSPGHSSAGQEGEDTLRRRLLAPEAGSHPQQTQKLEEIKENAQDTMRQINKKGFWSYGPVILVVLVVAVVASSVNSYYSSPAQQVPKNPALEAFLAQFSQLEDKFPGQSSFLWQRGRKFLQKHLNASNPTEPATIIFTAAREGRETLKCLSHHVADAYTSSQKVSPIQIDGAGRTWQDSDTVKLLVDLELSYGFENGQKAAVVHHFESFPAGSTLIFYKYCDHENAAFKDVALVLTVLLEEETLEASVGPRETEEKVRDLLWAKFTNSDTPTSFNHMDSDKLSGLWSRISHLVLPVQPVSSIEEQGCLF

[6] = optical density change of DRC41 E. coli – strain DRC41, OD650, 24 h, E. coli filamentation project, primary screen (AID 1093);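 also: MC1000 strain lacking acrAB efflux and sulA so SOS filamentation is blocked; test concentration not given here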; settings: E. coli DRC41 growth, higher = more signal, called active from +8 up or from −8 down
[7] = probe aLefty2 binding to arrayed compounds – biochemical, biotinylated probe, 635/667 nm fluorescence, primary screen (AID 1094); settings: small-molecule microarray, higher = more signal;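 also: score merges spot fluorescence near 667 nm with spot signal-to-noise ratio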
[8] = tested on: Noggin (protein binding on small-molecule microarray); assay: small molecules binding Noggin protein – biochemical, 635/667 nm fluorescence, primary screen (AID 1095); settings: 635 nm fluorescence, higher = more signal;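 also: score merges 667 nm feature fluorescence with signal to noise over triplicate slides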
[9] = biological target: Neurogenic locus notch homolog protein 3 (Homo sapiens) (UniProt Q9UM47); assay: small molecules binding NOTCH3 protein – biochemical, 635/667 nm fluorescence, primary screen (AID 1096); settings: small-molecule microarray, 635 nm fluorescence, higher = more signal
Sequence of Neurogenic locus notch homolog protein 3 (Homo sapiens) (Q9UM47 whole entry, looked up): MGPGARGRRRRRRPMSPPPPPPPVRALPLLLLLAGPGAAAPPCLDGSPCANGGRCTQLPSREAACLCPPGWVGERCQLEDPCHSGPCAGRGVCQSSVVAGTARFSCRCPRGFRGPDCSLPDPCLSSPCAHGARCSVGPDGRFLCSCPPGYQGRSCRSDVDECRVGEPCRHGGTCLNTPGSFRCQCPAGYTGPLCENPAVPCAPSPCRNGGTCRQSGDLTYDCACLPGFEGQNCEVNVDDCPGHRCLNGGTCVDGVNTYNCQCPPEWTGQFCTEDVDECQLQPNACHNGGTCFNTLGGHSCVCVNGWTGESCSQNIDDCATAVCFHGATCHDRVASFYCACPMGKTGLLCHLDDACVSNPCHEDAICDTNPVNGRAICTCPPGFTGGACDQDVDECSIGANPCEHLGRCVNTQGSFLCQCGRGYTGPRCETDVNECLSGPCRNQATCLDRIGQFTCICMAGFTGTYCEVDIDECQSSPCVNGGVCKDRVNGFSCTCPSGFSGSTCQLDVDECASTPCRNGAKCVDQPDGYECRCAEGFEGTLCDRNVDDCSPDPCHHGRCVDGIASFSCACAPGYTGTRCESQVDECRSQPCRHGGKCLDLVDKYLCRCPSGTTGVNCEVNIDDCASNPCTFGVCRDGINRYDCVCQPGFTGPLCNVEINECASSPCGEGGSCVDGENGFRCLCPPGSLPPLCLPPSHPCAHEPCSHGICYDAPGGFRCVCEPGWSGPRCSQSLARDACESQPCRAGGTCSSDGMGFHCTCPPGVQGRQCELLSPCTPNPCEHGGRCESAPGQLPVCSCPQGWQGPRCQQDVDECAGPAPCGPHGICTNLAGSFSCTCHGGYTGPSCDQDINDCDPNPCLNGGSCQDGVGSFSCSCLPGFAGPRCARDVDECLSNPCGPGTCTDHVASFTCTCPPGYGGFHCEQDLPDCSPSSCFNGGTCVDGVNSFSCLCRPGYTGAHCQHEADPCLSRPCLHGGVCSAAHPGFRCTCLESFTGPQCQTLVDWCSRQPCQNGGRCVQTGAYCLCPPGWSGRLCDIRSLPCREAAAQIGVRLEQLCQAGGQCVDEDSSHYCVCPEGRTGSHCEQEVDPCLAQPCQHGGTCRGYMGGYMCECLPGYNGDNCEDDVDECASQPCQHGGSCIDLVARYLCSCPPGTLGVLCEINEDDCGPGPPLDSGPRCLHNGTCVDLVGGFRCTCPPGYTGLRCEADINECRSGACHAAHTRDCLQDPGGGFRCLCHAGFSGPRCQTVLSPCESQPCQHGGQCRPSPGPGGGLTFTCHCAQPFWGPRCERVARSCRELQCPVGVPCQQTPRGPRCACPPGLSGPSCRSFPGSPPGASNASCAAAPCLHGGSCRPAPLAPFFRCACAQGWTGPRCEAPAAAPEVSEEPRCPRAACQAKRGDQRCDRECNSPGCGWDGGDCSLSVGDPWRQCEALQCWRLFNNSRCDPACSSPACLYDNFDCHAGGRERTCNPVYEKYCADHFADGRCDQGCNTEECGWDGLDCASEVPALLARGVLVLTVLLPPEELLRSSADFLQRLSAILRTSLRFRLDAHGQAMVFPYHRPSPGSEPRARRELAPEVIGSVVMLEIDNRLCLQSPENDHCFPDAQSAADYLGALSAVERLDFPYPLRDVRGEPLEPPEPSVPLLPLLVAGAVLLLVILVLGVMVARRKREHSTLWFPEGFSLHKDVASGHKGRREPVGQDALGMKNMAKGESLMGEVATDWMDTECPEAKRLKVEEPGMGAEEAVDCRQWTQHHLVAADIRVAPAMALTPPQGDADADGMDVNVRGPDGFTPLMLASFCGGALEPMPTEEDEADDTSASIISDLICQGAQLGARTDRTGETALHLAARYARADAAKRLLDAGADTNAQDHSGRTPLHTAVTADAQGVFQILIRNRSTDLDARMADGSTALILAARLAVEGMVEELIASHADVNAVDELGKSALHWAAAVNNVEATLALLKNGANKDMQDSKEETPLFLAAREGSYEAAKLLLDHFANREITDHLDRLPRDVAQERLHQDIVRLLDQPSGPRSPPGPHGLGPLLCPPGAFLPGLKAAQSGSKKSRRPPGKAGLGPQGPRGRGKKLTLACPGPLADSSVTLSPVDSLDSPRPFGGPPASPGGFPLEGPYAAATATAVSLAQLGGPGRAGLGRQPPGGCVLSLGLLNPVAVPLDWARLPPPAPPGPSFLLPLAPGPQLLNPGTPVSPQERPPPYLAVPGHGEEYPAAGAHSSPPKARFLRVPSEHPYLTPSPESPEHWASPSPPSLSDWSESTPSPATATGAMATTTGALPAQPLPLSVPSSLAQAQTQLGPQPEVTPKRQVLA

[10] = probe aEGFR binding to arrayed compounds – biochemical, biotinylated probe, 635/667 nm fluorescence, primary screen (AID 1097); settings: small-molecule microarray, higher = more signal;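 also: probe is a biotinylated anti-EGFR antibody binding compounds printed on slides; score combines fluorescence near 667 nm and signal to noise of each spot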
[11] = tested on: Plasmodium falciparum Sir2 (PF13_0152, Sir2A); assay: Plasmodium falciparum Sir2A binding compounds – biochemical, small-molecule microarray, 635 nm fluorescence, primary screen (AID 1098); settings: fluorescence 635 nm, higher = more signal;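 also: score merges spot fluorescence intensity with its signal-to-noise ratio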
[12] = probe aDKK1 binding to arrayed compounds – biochemical, biotinylated probe, 635/667 nm fluorescence, primary screen (AID 1099); settings: small-molecule microarray, higher = more signal;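 also: score merges 667nm spot fluorescence with signal to noise across triplicate slides; reference of the scale not given here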
[13] = probe aCHRDL2 binding to arrayed compounds – biochemical, biotinylated probe, 635/667 nm fluorescence, primary screen (AID 1100); settings: small-molecule microarray, higher = more signal
[14] = change in splice reporter luminescence, either direction, cell-based, HEK293, spliceosome inhibition project, primary screen (AID 1101); settings: HEK293 splicing luciferase reporter, 24 h, higher = more signal, called active from +8 up or from −8 down;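 also: HEK293 cells carrying a splicing-competent luciferase reporter gene; test concentration not given here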
[15] = biological target: Fibroblast growth factor 10 (Homo sapiens) (UniProt O15520); assay: compounds binding fibroblast growth factor 10 – biochemical, small-molecule microarray, 635 nm fluorescence, primary screen (AID 1102); settings: FGF10 binding, fluorescence 635 nm, higher = more signal
Sequence of Fibroblast growth factor 10 (Homo sapiens) (O15520 whole entry, looked up): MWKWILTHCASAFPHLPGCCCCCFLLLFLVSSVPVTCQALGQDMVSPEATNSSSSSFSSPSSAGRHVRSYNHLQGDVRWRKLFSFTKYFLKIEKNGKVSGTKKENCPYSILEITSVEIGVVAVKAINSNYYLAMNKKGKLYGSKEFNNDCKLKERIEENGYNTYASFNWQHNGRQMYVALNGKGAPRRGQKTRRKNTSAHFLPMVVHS

[16] = tested on: glycogen synthase kinase-3 (GSK3A per assay name; protocol says GSK3B); assay: compounds binding glycogen synthase kinase-3 – biochemical, small-molecule microarray, 635 nm fluorescence, GSK3A, primary screen (AID 1103); settings: fluorescence 635 nm, higher = more signal; also: the record names both GSK3A and GSK3B
[17] = biological target: Epidermal growth factor receptor (Homo sapiens) (UniProt P00533); assay: compounds binding epidermal growth factor receptor – biochemical, small-molecule microarray, 635 nm fluorescence, primary screen (AID 1104); settings: EGFR binding, higher = more signal;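 also: score merges 667 nm emission intensity with spot signal to noise over triplicate slides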
Sequence of Epidermal growth factor receptor (Homo sapiens) (P00533 whole entry, looked up): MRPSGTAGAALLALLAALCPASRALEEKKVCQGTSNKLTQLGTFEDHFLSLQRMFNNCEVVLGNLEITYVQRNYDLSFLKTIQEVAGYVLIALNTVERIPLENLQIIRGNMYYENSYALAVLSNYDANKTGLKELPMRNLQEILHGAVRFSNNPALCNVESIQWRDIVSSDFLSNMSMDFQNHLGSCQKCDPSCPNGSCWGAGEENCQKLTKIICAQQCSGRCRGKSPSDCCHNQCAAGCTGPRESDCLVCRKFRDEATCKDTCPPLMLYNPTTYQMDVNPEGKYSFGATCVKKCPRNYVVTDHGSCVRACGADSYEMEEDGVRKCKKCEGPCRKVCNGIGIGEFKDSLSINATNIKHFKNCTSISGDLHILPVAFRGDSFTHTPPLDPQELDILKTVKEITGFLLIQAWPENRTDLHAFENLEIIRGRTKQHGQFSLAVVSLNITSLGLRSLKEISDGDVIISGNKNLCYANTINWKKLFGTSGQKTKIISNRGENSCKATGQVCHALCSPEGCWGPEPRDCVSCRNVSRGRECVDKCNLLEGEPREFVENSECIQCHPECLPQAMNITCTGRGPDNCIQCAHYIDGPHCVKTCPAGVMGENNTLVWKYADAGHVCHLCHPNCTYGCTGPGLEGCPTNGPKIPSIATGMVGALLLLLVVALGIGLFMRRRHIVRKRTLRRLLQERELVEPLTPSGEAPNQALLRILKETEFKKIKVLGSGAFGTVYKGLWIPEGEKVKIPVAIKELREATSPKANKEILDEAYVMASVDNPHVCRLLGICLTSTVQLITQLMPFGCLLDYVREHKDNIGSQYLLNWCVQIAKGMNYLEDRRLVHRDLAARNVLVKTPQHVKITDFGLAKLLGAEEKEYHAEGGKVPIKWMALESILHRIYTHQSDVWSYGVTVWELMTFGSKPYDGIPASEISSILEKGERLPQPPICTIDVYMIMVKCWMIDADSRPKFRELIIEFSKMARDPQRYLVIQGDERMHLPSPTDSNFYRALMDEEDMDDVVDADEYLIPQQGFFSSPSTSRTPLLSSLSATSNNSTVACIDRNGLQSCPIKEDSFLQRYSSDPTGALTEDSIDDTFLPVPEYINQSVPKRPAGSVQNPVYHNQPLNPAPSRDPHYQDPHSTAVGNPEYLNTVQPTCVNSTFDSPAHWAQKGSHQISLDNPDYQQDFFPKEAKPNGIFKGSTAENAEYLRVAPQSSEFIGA

[18] = biological target: Follistatin-related protein 3 (Homo sapiens) (UniProt O95633); assay: compounds binding follistatin-related protein 3 – biochemical, small-molecule microarray, 635 nm fluorescence, primary screen (AID 1105); settings: FSTL3 binding, higher = more signal;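 also: score merges emission near 667 nm and signal to noise per printed spot across three slides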
Sequence of Follistatin-related protein 3 (Homo sapiens) (O95633 whole entry, looked up): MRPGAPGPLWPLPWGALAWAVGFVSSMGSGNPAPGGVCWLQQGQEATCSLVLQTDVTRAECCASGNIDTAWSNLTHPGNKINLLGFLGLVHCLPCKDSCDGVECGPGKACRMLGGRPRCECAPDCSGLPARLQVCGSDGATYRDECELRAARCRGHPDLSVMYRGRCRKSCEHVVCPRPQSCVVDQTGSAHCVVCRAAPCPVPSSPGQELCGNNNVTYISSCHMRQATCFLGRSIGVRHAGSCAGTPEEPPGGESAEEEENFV

[19] = biological target: Dickkopf-related protein 1 (Homo sapiens) (UniProt O94907); assay: small molecules binding DKK1 protein – biochemical, small-molecule microarray, 635 nm fluorescence scan, primary screen (AID 1106); settings: higher = more signal;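 also: score merges emission near 667 nm with signal to noise over three replicate slides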
Sequence of Dickkopf-related protein 1 (Homo sapiens) (O94907 whole entry, looked up): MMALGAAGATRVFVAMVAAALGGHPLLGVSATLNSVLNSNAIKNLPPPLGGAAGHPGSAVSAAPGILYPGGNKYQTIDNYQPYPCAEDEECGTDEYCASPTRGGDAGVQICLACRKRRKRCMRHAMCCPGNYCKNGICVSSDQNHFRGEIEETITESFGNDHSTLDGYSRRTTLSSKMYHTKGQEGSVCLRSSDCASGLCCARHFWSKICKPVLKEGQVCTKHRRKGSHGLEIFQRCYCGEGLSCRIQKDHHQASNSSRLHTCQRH

[20] = tested on: Inhibin beta A chain (activin A); assay: small molecules binding activin A – biochemical, small-molecule microarray, 635 nm fluorescence scan, primary screen (AID 1107); settings: INHBA, higher = more signal;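 also: mouse activin A protein probed at 4.33 µg/mL on printed slides; score merges bound-protein fluorescence near 667 nm with spot signal-to-noise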

SMILES	composite z-score [1]	z-score [2]	z-score [3]	z-score [4]	composite z-score [5]	z-score [6]	composite z-score [7]	composite z-score [8]	composite z-score [9]	composite z-score [10]	composite z-score [11]	composite z-score [12]	composite z-score [13]	z-score [14]	composite z-score [15]	composite z-score [16]	composite z-score [17]	composite z-score [18]	composite z-score [19]	composite z-score [20]
CC(C)N1C(=O)C[C@@](C(=O)O)(c2ccc([N+](=O)[O-])cc2)[C@H]1c1ccc(CO)cc1	1.01	0.548 (inactive)	-0.996 (inactive)	-0.265 (inactive)	2.72	1.27 (inactive)	0.0511	-1.13	0.0599	-0.158	1.08	0.744	1.11	-0.186 (inactive)	-0.443	-0.381	-1.12	-0.633	-0.803	0.593
C=CCN1C(=O)[C@]2(CCS(=O)(=O)c3ccccc3)N=C(c3ccc(OCCCO)cc3)O[C@@H]2c2ccccc21	1.54	-0.523 (inactive)	-1.16 (inactive)	2.46 (inactive)	3.65	0.624 (inactive)	0.0416	1.49	1.1	0.0574	1.38	-0.317	0.7	-1.81 (inactive)	0.732	1.29	0.387	1.43	0.466	1.18
CC1CC/C=C\[C@H]2OC34C=CCN(c5ccc(Cl)cc5)C(=O)[C@H]3N(C(C)CO)C(=O)[C@]4(C)C2C(=O)O1 (stereo not given in full)	-0.678	-0.0407 (inactive)	-0.738 (inactive)	0.334 (inactive)	-1.05	0.108 (inactive)	-0.0099	-0.603	-0.984	-0.173	0.365	-0.132	0.158	-0.718 (inactive)	-0.39	-0.793	-0.955	-1.43	-0.945	0.896
COc1cc(NN2C(C(O)c3ccc(N(C)C)cc3)C=CC3C(=O)N(c4ccccc4)C(=O)C32)cc(OC)c1OC (stereo not given)	0.824	0.146 (inactive)	-0.424 (inactive)	-0.363 (inactive)	1.4	-1.58 (inactive)	0.473	-0.308	0.544	0.0955	0.101	1.16	1.13	-0.859 (inactive)	0.513	0.765	-0.038	0.455	-0.335	1.67
C=C(COC)/C(=C/C[C@H](OC(=O)c1ccncc1)c1ccc(CO)o1)c1cnc2ccccc2c1	1.54	0.685 (inactive)	-0.694 (inactive)	0.662 (inactive)	1.34	-0.148 (inactive)	-0.114	0.84	1.09	-0.0805	0.296	-0.155	-0.137	0.801 (inactive)	1.12	0.986	0.387	1.34	0.348	1.81

From PubChem BioAssay
